The source made the active and inactive calls.
How the values were obtained:
[1] = test system: PRMT1 (protein arginine N-methyltransferase 1); assay: PRMT1 binders on small-molecule microarrays, primary screen, biochemical, small-molecule microarray, 635 nm fluorescence (AID 1088); details: small-molecule microarray binding, higher = more signal;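 further: binding of Prmt1 protein to compounds spotted on small-molecule microarray slides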
[2] = yeast growth modulation, basal conditions, primary screen, YJM789 clinical isolate, OD600, 24 h (AID 1089);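 further: growth of clinical yeast isolate S. cerevisiae YJM 789 seeded 1000 cells per well; test concentration not given here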; details: S. cerevisiae YJM789 growth, higher = more signal, called active from +8 up or from −8 down
[3] = fission yeast growth modulation, primary screen, strain 972, OD600, 24 h, no modulator (AID 1090);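 further: basal condition with compound alone and no growth modifier present; test concentration not given here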; details: S. pombe 972 growth, higher = more signal, called active from +8 up or from −8 down
[4] = S. cerevisiae growth modulation with rapamycin, primary screen, strain BY4716, OD600, 96 h (AID 1091); details: higher = more signal, called active from +8 up or from −8 down; further: test concentration not given here
[5] = biological target: Torsin-1A-interacting protein 2 (Homo sapiens) (UniProt Q8NFQ8); assay: LULL1 binders on small-molecule microarray, primary screen, cell lysate, human LULL1 lysate, 635/667 nm fluorescence (AID 1092); details: hLULL1 lysate binding, 635 nm fluorescence, higher = more signal;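 further: probe is lysate of COS7 cells overexpressing human LULL1; score merges per-feature 667 nm fluorescence with signal-to-noise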
[6] = E. coli growth modulation, two-sided OD650, primary screen, E. coli filamentation project, strain DRC41, 24 h (AID 1093); details: OD650, 24 h, higher = more signal, called active from +8 up or from −8 down;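 further: MC1000 strain lacking acrAB efflux and sulA so SOS filamentation is blocked; test concentration not given here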
[7] = small-molecule microarray binders of probe aLefty2, primary screen, biochemical, biotinylated probe, 635/667 nm fluorescence (AID 1094); details: higher = more signal;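 further: score merges spot fluorescence near 667 nm with spot signal-to-noise ratio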
[8] = test system: Noggin (protein binding on small-molecule microarray); assay: Noggin binders on small-molecule microarray, primary screen, biochemical, 635/667 nm fluorescence (AID 1095); details: 635 nm fluorescence, higher = more signal;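 further: score merges 667 nm feature fluorescence with signal to noise over triplicate slides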
[9] = biological target: Neurogenic locus notch homolog protein 3 (Homo sapiens) (UniProt Q9UM47); assay: NOTCH3 binders on small-molecule microarray, primary screen, biochemical, 635/667 nm fluorescence (AID 1096); details: NOTCH3 binding, 635 nm fluorescence, higher = more signal
[10] = small-molecule microarray binders of probe aEGFR, primary screen, biochemical, biotinylated probe, 635/667 nm fluorescence (AID 1097); details: higher = more signal;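 further: probe is a biotinylated anti-EGFR antibody binding compounds printed on slides; score combines fluorescence near 667 nm and signal to noise of each spot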
[11] = test system: Plasmodium falciparum Sir2 (PF13_0152, Sir2A); assay: pfSir2 binders on small-molecule microarrays, primary screen, biochemical, small-molecule microarray, 635 nm fluorescence (AID 1098); details: small-molecule microarray binding, fluorescence 635 nm; higher = more signal;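 further: score merges spot fluorescence intensity with its signal-to-noise ratio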
[12] = small-molecule microarray binders of probe aDKK1, primary screen, biochemical, biotinylated probe, 635/667 nm fluorescence (AID 1099); details: higher = more signal;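 further: score merges 667nm spot fluorescence with signal to noise across triplicate slides; reference of the scale not given here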
[13] = small-molecule microarray binders of probe aCHRDL2, primary screen, biochemical, biotinylated probe, 635/667 nm fluorescence (AID 1100); details: higher = more signal
[14] = splicing luciferase reporter signal modulators, primary screen, spliceosome inhibition project, cell-based, HEK293, splice +/- reporter (AID 1101); details: luminescence, 24 h, higher = more signal, called active from +8 up or from −8 down;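 further: HEK293 cells carrying a splicing-competent luciferase reporter gene; test concentration not given here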
[15] = biological target: Fibroblast growth factor 10 (Homo sapiens) (UniProt O15520); assay: FGF10 binders on small-molecule microarrays, primary screen, biochemical, small-molecule microarray, 635 nm fluorescence (AID 1102); details: FGF10 binding, fluorescence 635 nm, higher = more signal
[16] = test system: glycogen synthase kinase-3 (GSK3A per assay name; protocol says GSK3B); assay: GSK3 binders on small-molecule microarrays, primary screen, biochemical, small-molecule microarray, 635 nm fluorescence, GSK3A (AID 1103); details: small-molecule microarray binding, fluorescence 635 nm; higher = more signal; further: the record names both GSK3A and GSK3B
[17] = biological target: Epidermal growth factor receptor (Homo sapiens) (UniProt P00533); assay: EGFR binders on small-molecule microarrays, primary screen, biochemical, small-molecule microarray, 635 nm fluorescence (AID 1104); details: EGFR binding, higher = more signal;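 further: score merges 667 nm emission intensity with spot signal to noise over triplicate slides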
[18] = biological target: Follistatin-related protein 3 (Homo sapiens) (UniProt O95633); assay: FSTL3 binders on small-molecule microarrays, primary screen, biochemical, small-molecule microarray, 635 nm fluorescence (AID 1105); details: FSTL3 binding, higher = more signal;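 further: score merges emission near 667 nm and signal to noise per printed spot across three slides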
[19] = biological target: Dickkopf-related protein 1 (Homo sapiens) (UniProt O94907); assay: DKK1 binders on small-molecule microarrays, primary screen, biochemical, small-molecule microarray, 635 nm fluorescence scan (AID 1106); details: DKK1 binding, higher = more signal;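 further: score merges emission near 667 nm with signal to noise over three replicate slides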
[20] = test system: Inhibin beta A chain (activin A); assay: INHBA (activin A) binders on microarrays, primary screen, biochemical, small-molecule microarray, 635 nm fluorescence scan (AID 1107); details: small-molecule microarray binding, higher = more signal;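 further: mouse activin A protein probed at 4.33 µg/mL on printed slides; score merges bound-protein fluorescence near 667 nm with spot signal-to-noise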

Chain of Dickkopf-related protein 1 (Homo sapiens) (O94907 whole entry, looked up): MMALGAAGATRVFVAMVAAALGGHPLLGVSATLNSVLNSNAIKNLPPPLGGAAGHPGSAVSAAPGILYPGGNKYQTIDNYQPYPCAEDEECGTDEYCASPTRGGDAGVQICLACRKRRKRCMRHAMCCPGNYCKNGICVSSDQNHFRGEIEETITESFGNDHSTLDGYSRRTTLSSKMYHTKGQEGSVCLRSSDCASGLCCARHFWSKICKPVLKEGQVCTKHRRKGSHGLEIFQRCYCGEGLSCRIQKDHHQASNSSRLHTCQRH
Chain of Torsin-1A-interacting protein 2 (Homo sapiens) (Q8NFQ8 whole entry, looked up): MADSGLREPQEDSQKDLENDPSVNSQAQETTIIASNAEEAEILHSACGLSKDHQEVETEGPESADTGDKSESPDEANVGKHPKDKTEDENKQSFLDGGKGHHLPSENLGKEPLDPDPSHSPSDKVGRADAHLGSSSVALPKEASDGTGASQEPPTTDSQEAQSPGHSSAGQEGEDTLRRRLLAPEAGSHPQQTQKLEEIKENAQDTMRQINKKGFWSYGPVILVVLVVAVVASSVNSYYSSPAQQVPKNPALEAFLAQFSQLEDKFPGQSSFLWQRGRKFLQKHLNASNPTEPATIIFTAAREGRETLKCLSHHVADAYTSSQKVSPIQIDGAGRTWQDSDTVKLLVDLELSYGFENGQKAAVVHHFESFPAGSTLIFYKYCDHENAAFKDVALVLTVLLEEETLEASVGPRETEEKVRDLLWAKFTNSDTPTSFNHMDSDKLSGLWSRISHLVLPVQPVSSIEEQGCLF
Chain of Epidermal growth factor receptor (Homo sapiens) (P00533 whole entry, looked up): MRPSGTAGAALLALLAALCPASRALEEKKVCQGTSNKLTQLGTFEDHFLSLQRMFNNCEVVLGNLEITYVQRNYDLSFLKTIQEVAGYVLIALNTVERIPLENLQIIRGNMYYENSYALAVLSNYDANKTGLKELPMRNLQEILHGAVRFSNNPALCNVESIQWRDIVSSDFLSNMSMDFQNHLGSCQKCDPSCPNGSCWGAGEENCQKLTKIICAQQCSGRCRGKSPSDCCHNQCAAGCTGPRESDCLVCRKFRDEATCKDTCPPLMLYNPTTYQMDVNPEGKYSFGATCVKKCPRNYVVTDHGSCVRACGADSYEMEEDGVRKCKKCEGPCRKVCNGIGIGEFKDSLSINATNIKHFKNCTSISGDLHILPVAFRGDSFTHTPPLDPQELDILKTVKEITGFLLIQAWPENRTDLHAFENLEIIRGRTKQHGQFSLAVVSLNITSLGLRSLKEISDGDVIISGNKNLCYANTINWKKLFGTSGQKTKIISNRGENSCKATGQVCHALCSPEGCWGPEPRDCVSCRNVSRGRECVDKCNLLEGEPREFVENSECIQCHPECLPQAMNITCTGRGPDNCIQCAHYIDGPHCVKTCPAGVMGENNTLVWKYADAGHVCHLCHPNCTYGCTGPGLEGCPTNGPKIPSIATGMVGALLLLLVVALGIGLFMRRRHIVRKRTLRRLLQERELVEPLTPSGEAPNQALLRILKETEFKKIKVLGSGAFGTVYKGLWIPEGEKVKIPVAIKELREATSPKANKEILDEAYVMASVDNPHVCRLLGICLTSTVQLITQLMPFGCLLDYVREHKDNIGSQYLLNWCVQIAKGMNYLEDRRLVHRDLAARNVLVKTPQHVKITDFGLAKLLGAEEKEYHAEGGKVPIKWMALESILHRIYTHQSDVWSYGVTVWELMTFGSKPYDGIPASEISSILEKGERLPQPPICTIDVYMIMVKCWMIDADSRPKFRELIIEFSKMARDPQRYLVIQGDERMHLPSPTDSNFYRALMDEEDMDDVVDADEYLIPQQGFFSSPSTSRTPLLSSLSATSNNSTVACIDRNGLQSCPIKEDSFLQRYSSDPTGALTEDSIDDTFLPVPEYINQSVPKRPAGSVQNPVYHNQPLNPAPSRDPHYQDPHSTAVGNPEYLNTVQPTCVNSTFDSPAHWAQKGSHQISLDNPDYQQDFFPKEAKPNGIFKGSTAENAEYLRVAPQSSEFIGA
Chain of Fibroblast growth factor 10 (Homo sapiens) (O15520 whole entry, looked up): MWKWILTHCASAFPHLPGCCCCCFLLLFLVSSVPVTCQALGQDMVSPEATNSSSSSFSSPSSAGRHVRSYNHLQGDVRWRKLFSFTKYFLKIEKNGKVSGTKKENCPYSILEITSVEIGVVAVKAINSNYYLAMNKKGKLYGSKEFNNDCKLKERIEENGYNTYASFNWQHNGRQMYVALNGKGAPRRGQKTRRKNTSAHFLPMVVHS
Chain of Follistatin-related protein 3 (Homo sapiens) (O95633 whole entry, looked up): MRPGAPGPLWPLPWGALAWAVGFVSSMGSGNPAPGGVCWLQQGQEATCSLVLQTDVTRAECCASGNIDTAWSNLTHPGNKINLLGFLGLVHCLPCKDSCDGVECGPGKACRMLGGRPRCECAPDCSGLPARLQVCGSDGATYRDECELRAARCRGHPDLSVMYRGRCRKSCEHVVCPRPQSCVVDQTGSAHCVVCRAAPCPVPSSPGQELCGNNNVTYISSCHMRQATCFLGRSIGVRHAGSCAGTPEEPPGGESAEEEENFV
Chain of Neurogenic locus notch homolog protein 3 (Homo sapiens) (Q9UM47 whole entry, looked up): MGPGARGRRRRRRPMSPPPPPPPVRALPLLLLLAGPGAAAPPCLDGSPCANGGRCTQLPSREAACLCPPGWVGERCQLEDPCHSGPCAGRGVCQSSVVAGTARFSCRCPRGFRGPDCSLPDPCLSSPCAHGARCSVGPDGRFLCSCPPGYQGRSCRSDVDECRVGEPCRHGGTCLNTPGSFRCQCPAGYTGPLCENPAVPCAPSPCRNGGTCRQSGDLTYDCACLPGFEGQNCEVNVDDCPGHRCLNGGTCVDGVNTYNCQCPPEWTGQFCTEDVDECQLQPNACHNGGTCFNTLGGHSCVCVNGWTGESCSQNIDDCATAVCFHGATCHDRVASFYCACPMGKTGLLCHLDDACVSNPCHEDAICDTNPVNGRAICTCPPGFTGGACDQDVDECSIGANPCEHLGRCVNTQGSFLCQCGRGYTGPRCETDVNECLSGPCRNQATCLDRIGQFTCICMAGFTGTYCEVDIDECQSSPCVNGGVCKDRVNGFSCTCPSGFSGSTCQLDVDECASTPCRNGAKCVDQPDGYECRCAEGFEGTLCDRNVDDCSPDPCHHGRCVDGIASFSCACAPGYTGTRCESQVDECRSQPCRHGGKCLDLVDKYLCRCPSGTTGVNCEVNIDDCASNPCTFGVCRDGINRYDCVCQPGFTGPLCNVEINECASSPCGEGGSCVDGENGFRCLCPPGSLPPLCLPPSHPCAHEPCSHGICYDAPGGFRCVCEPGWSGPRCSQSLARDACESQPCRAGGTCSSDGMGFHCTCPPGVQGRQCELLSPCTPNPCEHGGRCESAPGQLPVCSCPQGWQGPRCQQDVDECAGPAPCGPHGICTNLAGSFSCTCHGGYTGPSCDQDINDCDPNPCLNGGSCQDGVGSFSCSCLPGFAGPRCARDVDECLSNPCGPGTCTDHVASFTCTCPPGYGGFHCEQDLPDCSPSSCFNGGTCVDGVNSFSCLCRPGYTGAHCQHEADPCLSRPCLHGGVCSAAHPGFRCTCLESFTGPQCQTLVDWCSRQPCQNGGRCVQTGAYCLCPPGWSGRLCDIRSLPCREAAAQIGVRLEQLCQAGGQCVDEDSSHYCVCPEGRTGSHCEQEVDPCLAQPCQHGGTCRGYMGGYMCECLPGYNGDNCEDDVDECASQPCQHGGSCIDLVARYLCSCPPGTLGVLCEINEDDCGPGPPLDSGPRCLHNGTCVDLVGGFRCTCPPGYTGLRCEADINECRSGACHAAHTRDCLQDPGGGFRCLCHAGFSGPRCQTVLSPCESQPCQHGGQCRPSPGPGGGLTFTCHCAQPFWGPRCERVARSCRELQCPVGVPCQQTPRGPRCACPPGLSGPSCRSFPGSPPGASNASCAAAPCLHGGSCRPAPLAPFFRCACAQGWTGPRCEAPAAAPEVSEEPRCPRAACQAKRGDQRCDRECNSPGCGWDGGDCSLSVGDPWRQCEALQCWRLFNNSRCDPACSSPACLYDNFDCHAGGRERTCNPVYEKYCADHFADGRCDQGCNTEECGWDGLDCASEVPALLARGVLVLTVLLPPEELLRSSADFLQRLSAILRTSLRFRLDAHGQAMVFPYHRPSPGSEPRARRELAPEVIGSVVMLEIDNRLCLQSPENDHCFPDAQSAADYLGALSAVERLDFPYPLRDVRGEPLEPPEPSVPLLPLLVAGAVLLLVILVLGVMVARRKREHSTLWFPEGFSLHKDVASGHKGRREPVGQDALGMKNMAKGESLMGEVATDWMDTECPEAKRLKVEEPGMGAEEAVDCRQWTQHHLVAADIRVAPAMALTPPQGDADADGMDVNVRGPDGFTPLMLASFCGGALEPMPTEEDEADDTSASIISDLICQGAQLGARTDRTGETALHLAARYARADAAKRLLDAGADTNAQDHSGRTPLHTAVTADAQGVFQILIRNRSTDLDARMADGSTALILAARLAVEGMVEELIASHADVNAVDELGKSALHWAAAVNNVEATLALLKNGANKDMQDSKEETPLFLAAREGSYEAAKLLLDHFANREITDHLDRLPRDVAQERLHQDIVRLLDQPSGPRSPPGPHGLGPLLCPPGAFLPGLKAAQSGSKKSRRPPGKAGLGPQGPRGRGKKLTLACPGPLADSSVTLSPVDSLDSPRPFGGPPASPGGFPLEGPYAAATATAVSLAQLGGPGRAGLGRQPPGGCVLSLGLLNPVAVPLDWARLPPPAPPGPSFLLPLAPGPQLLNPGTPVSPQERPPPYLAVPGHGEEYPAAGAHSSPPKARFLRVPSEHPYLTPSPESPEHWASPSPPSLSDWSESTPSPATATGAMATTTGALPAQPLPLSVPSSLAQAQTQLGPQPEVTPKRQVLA

Row | Structure (SMILES) | composite z-score [1] | z-score [2] | z-score [3] | z-score [4] | composite z-score [5] | z-score [6] | composite z-score [7] | composite z-score [8] | composite z-score [9] | composite z-score [10] | composite z-score [11] | composite z-score [12] | composite z-score [13] | z-score [14] | composite z-score [15] | composite z-score [16] | composite z-score [17] | composite z-score [18] | composite z-score [19] | composite z-score [20]
1 | CCOC(=O)C1=C[C@@H](CC)N(S(=O)(=O)c2ccc(C)cc2)[C@H]1c1ccccc1 | 1.18 | -0.595 (inactive) | 0.849 (inactive) | 0.567 (inactive) | 2.71 | -0.556 (inactive) | 0.097 | 0.13 | 1.1 | 0.0356 | 0.689 | -0.1 | 0.521 | 0.803 (inactive) | 0.769 | 1.01 | 0.586 | 0.59 | 0.43 | 0.538
2 | O=C(CS)NCCCCCCNC(=O)[C@H]1C[C@H]2C(=O)N3CCC[C@H]3C(=O)N2[C@H]1c1cccc(OCCO)c1 | 1.5 | -0.319 (inactive) | -0.26 (inactive) | 0.0927 (inactive) | 3.05 | -0.983 (inactive) | 0.105 | 0.858 | 1.1 | 0.0219 | 1.86 | -0.037 | -0.109 | 0.5 (inactive) | 1.08 | 1.34 | 0.543 | 0.575 | 0.904 | 0.683
3 | CC(C)c1ccc(NN2C(C(O)c3cccc(O)c3)C=CC3C(=O)N(c4ccccc4)C(=O)C32)cc1 (stereo not given) | 1.46 | 1.18 (inactive) | -0.653 (inactive) | 0.697 (inactive) | 3.62 | -0.416 (inactive) | 0.234 | 0.527 | 1.06 | -0.0053 | 0.996 | 0.808 | 0.835 | 0.689 (inactive) | 1.39 | 1.27 | 0.373 | 1.05 | -0.0143 | -0.251
4 | CC(C)=CCCC(C)=CC(O)C1C=CC2C(=O)N(c3ccccc3)C(=O)C2N1Nc1ccccc1 (stereo not given) | 0.967 | 0.316 (inactive) | 0.171 (inactive) | 1.02 (inactive) | 2.89 | -1.99 (inactive) | 0.201 | -0.196 | 1.04 | 0.438 | 1.36 | 1.21 | 0.997 | 1.18 (inactive) | 1.05 | 0.978 | 0.251 | 1.38 | 0.113 | 1.06
5 | COCC1=C2[C@@H](CCc3ccccc3)OB(O)C[C@@H]2[C@@H]2C(=O)N(Cc3ccccc3)C(=O)[C@@H]2C1 | 0.229 | -0.471 (inactive) | -1.22 (inactive) | -0.37 (inactive) | 0.295 | -0.715 (inactive) | -0.155 | 0.198 | -0.0497 | -0.132 | 0.174 | -0.143 | -0.188 | 0.161 (inactive) | 0.628 | 0.197 | 0.388 | 0.191 | 0.249 | 0.728
6 | COc1ccc([Si](C)(C)[C@H]2[C@H](CC(=O)N(CCO)Cc3ccccc3)O[C@@]3(C(=O)N(Cc4cccc(N5CCC5=O)c4)c4ccccc43)[C@@H]2C)cc1 | 1.39 | -0.763 (inactive) | -0.509 (inactive) | 1.16 (inactive) | 1.64 | 2.57 (inactive) | -0.0188 | 0.847 | 0.976 | -0.0334 | 1.32 | 0.122 | 0.0014 | -2.18 (inactive) | 0.697 | 0.599 | 0.4 | 0.893 | 0.696 | 0.928
7 | COc1ccc(C#Cc2ccc3c(c2)[C@]2(C(=O)N3)[C@H](C(=O)NC[C@H](O)c3ccccc3)[C@H]3C(=O)O[C@H](c4ccccc4)[C@H](c4ccccc4)N3[C@@H]2c2ccccc2OCCO)cc1 | 1.54 | 2.23 (inactive) | 2.01 (inactive) | 4.39 (inactive) | 2.94 | 0.413 (inactive) | 0.0179 | 1.4 | 1.06 | -0.0192 | 1.74 | 0.408 | 0.334 | -0.955 (inactive) | 0.877 | 1.19 | 0.186 | 1.16 | 0.169 | -0.0953
8 | CC(=O)NCCCC[C@@H]1NC(=O)[C@H]2C[C@@H](C(=O)NCCCCCC[N+](C)(C)C)[C@@H](c3cccc(OCCO)c3)N2C1=O | 1.53 | -0.752 (inactive) | 0.0936 (inactive) | -0.425 (inactive) | 2.98 | 1.23 (inactive) | -0.16 | 1.19 | 0.97 | -0.0967 | 1.44 | -0.104 | -0.207 | -1.6 (inactive) | 1.17 | 0.917 | 0.848 | 1.58 | 1.85 | 0.695
9 | COc1ccc(C(O)C2C=CC3C(=O)NC(=O)C3N2Nc2ccccn2)cc1OCc1ccccc1 (stereo not given) | 0.301 | 0.167 (inactive) | 1.03 (inactive) | -0.269 (inactive) | 3.51 | -0.181 (inactive) | -0.0865 | 0.15 | -0.192 | 0.0357 | 0.524 | 0.0679 | 0.668 | 1.04 (inactive) | -0.0457 | 0.13 | 0.208 | 0.187 | -0.236 | 0.557
10 | COc1cc2c(cc1O)C(C)N(Cc1cccc(OC(F)(F)F)c1)CC2 (stereo not given) | 1.42 | -0.167 (inactive) | -2.4 (inactive) | -1.09 (inactive) | 3.02 | -1.26 (inactive) | -0.0719 | 0.205 | 0.76 | -0.0697 | 1.7 | 0.0376 | 0.23 | -0.0689 (inactive) | 1.24 | 0.219 | -0.425 | 0.514 | 0.188 | 0.902

— PubChem BioAssay
